# The supplement of paper PMC7724964
# T1: ZGPAT 120-268 zf-CCCH+TUDOR (domain begin residue: 120, domain end residue: 268), Q8N5A5
# T1 chain: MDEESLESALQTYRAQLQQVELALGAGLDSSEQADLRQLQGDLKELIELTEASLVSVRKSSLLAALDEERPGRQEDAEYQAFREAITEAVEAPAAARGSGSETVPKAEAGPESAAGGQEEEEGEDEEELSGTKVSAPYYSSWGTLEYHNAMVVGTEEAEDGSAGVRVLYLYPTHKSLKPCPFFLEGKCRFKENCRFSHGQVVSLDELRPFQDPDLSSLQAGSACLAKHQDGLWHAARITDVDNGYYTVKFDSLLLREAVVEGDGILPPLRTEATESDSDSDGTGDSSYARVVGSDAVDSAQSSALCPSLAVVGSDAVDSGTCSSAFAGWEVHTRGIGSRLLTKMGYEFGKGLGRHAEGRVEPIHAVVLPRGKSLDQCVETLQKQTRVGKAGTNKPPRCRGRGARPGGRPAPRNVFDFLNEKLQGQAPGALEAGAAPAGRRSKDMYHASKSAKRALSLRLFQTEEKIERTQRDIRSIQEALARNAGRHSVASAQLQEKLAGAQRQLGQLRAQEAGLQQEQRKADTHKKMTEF
# T2: MYL6 4-151 EF-hand_6 (domain begin residue: 4, domain end residue: 151), P60660
# T2 chain: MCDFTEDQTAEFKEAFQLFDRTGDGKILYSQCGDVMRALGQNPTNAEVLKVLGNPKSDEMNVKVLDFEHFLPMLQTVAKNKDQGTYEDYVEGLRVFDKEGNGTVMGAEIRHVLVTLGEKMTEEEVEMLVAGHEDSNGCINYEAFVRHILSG
# T3: NR1H3 204-447 Hormone_recep (domain begin residue: 204, domain end residue: 447), Q13133
# T3 chain: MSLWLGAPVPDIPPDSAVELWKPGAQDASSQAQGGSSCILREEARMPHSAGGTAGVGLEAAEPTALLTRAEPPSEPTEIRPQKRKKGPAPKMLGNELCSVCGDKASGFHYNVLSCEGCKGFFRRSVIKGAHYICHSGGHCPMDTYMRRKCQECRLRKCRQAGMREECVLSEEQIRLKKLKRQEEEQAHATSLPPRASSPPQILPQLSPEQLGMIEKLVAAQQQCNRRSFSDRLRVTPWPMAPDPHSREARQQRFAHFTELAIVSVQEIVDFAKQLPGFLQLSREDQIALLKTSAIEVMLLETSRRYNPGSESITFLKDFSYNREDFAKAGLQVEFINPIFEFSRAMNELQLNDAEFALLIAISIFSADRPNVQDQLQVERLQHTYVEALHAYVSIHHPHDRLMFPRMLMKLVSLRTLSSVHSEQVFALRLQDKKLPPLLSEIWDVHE
# T4: NR1H4 256-474 Hormone_recep (domain begin residue: 256, domain end residue: 474), Q96RI1
# T4 chain: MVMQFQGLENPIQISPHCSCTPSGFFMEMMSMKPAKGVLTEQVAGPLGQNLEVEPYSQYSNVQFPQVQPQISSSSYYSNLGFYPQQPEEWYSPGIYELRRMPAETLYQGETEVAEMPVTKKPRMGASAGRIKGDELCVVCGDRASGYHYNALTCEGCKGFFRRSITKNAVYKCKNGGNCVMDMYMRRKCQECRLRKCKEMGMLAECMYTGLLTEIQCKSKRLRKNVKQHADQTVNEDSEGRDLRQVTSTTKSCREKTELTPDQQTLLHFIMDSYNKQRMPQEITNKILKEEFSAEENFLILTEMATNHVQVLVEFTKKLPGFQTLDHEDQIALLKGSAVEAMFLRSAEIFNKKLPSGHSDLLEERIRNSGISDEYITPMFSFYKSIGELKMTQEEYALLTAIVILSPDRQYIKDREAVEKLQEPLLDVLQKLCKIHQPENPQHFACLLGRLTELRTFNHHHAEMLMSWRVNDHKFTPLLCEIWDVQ
# T5: NR4A2 327-598 Hormone_recep (domain begin residue: 327, domain end residue: 598), P43354
# T5 chain: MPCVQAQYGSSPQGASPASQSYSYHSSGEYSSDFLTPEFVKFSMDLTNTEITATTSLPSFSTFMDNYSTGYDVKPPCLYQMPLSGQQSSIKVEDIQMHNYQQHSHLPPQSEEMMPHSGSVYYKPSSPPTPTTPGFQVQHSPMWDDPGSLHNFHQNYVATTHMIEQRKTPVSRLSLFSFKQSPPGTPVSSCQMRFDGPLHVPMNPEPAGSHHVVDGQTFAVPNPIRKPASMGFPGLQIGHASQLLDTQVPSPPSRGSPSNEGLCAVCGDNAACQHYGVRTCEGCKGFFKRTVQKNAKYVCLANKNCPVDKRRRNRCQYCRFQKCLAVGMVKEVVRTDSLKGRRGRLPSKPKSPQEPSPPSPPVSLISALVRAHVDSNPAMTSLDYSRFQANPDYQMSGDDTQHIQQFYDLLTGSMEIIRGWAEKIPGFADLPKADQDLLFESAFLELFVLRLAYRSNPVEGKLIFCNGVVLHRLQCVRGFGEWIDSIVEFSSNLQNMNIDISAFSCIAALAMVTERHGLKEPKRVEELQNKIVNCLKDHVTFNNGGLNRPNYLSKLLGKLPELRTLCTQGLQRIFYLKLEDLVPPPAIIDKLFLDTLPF
# T6: NR4A3 356-626 Hormone_recep (domain begin residue: 356, domain end residue: 626), Q92570
# T6 chain: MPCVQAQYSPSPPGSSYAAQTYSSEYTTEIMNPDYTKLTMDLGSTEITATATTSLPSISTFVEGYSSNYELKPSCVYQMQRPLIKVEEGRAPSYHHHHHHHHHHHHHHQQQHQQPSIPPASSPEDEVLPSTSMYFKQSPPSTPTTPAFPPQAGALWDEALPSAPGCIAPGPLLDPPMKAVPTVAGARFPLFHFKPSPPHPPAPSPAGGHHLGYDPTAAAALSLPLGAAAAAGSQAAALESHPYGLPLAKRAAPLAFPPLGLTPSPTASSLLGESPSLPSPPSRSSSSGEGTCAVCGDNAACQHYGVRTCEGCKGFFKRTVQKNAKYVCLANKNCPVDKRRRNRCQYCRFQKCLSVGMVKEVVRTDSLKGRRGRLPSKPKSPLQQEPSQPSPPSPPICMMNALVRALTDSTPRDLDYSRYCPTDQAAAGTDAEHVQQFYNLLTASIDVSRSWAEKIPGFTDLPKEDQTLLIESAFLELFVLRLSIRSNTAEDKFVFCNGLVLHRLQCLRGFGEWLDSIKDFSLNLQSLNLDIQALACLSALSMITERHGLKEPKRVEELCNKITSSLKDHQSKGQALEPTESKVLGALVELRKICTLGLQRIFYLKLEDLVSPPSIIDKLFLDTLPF
# T7: NR2C1 355-603 Hormone_recep (domain begin residue: 355, domain end residue: 603), P13056
# T7 chain: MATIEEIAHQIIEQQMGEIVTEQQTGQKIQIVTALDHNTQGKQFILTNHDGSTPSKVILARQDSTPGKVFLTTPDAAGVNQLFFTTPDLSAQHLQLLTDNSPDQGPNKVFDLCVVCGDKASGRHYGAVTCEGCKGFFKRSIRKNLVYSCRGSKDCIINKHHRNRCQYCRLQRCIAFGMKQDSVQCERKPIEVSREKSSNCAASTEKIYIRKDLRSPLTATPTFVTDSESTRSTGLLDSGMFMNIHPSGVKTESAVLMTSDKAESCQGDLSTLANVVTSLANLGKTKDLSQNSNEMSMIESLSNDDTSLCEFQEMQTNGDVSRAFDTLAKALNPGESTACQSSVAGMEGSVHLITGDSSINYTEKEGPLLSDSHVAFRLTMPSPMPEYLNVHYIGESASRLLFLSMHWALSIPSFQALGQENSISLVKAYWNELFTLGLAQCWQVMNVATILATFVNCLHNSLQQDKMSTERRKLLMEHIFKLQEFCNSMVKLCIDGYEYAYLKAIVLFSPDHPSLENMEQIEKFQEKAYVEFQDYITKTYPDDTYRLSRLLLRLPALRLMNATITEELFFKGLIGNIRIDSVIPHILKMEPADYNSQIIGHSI
# T8: NFKBIA 70-282 EF-hand_6 (domain begin residue: 70, domain end residue: 282), P25963
# T8 chain: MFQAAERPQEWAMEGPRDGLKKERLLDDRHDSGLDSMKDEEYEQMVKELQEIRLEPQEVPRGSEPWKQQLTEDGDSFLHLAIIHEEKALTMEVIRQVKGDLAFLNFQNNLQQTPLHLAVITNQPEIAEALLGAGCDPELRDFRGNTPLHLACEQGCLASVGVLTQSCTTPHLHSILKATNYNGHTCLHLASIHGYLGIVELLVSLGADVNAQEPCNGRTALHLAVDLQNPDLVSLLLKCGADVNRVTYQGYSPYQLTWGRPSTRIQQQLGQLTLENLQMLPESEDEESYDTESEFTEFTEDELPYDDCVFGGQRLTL
# Experiments:
# Assay in all cases: phage ELISA signal ratio (GST-PRM binding over GST background); higher = stronger binding of peptide-phage to the PRM
# [1] = molecular target: MSH6 89-203 PWWP (domain begin residue: 89, domain end residue: 203), P52701
# In short: (§1)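 Human peptide recognition domains were expressed in 96-well plates as fusions to the C-terminus of glutathione S-transferase (GST) and selected against an M13 phage library displaying randomized hexadecapeptides, cysteine-free and glycine-flanked, on the gene-8 major coat protein. Five selection rounds were run, and approximately 48 individual clones from rounds 4 and 5 were tested by phage ELISA. Each value is the ELISA signal on the GST-domain fusion divided by the signal on GST alone. Positive clones were sequenced.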
# [2] = molecular target: T1, ZGPAT 120-268 zf-CCCH+TUDOR (domain …
# In short: as §1
# [3] = molecular target: T2, MYL6 4-151 EF-hand_6 (domain begin …
# In short: as §1
# [4] = molecular target: T3, NR1H3 204-447 Hormone_recep (domain …
# In short: as §1
# [5] = molecular target: T4, NR1H4 256-474 Hormone_recep (domain …
# In short: as §1
# [6] = molecular target: T5, NR4A2 327-598 Hormone_recep (domain …
# In short: as §1
# [7] = molecular target: T6, NR4A3 356-626 Hormone_recep (domain …
# In short: as §1
# [8] = molecular target: T7, NR2C1 355-603 Hormone_recep (domain …
# In short: as §1
# [9] = molecular target: T8, NFKBIA 70-282 EF-hand_6 (domain begin …
# In short: as §1
# Chain of MSH6 89-203 PWWP (domain begin residue: 89, domain end residue: 203), P52701 (P52701 whole entry, the tested form may be a part): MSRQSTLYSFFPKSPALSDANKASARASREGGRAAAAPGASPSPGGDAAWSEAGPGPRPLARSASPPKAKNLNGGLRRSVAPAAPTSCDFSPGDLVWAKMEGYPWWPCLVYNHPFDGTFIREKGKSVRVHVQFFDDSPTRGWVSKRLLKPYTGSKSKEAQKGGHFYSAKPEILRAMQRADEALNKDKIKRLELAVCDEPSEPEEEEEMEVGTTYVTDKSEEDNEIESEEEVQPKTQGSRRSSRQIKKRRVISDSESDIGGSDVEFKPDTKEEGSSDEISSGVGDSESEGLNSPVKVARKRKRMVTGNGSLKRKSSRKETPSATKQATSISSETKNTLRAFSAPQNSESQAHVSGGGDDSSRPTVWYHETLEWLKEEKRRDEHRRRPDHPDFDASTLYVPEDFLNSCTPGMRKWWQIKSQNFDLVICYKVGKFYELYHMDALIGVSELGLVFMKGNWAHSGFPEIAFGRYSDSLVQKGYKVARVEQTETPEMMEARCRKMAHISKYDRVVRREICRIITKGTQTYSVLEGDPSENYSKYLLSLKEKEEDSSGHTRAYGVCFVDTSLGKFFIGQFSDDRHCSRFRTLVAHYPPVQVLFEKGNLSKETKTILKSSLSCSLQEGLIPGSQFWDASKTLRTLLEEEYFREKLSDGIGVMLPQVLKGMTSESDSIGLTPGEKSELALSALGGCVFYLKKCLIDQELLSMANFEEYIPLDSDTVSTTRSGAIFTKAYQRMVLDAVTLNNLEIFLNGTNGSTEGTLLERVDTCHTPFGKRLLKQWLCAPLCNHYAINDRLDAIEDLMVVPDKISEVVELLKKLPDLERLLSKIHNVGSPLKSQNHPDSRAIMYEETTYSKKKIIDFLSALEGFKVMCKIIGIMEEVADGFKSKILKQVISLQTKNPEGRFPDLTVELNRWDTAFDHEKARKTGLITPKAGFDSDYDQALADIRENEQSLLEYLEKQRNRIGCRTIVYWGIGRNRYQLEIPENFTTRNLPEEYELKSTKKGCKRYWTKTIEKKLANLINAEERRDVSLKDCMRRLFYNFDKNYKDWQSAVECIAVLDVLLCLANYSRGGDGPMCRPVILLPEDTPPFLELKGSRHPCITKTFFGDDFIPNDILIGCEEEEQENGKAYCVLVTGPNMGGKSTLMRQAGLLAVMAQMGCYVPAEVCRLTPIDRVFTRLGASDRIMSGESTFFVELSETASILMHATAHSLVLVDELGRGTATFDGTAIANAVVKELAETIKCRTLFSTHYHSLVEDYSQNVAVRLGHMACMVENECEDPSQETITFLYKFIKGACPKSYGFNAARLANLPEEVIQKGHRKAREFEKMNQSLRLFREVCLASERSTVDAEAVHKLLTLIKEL
binder,measurement,setting,value
DPMSDLFMHNPFVQEP,phage ELISA signal ratio,[1],7.54
same,phage ELISA signal ratio,[2],8.79
QWWVFHVGDQMYWAYV,phage ELISA signal ratio,[3],3.08
EMLLDQQMWEWVQAMS,phage ELISA signal ratio,[4],26.9
EYYPEWDFLWRHMQEP,phage ELISA signal ratio,[4],8.56
WQEWLDYTVESQYTLV,phage ELISA signal ratio,[5],7.27
DYPEVEWLTQQWDFWS,phage ELISA signal ratio,[4],17
QTMQRQWLDILLSLEL,phage ELISA signal ratio,[6],20.2
QQEPWWWMDWDFQQAE,phage ELISA signal ratio,[7],4.47
VDPDWWDWMMSQLDTN,phage ELISA signal ratio,[4],6.41
DYMAIWDHIPLKDAGF,phage ELISA signal ratio,[1],6.88
MPDVPYQWVDLTEWFM,phage ELISA signal ratio,[8],15
MYRAPDAYDDHQVYVS,phage ELISA signal ratio,[9],7.46
YFEMLEDDGVWTAPNW,phage ELISA signal ratio,[9],4.27
